Among the data in PubChem BioAssay AID540308 (The Scripps Research Institute Molecular Screening Center, 2011) are activation values, retold here.

The structures appear in SMILES notation. The campaign covered roughly 360,000 compounds. About 3,500 (0.97%) were called active.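 The calls were made as follows: active = activation above a per-plate cutoff, the mean activation of sample wells on that plate plus 3 SD (cut at about 8% in these data); inactive = the rest.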 Shown is part of a subset that was picked to be rich in actives.

Chain of Melanocortin receptor 4 (Homo sapiens) (P32245 whole entry, looked up): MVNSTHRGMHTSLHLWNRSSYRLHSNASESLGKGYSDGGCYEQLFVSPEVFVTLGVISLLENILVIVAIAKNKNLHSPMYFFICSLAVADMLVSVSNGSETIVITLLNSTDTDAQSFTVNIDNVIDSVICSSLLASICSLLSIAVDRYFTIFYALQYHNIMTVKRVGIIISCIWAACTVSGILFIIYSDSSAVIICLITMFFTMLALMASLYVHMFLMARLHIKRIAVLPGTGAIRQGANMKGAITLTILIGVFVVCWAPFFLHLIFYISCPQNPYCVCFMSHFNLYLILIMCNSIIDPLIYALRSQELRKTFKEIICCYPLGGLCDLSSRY

This assay has as its target Melanocortin receptor 4 (Homo sapiens) (UniProt P32245). The experiment in a line: MC4R agonists recruiting beta-arrestin, primary screen, cell-based, luminescence, agonist arm of biased-ligand search (AID 540308). To be noted: U2OS MC4R beta-arrestin complementation, at 8.9 µM, active compounds read high, percent of melanotan II response, DMSO zero.
As for `COCCNc1nc(Nc2ccccc2Cl)c2sc(-c3ccccc3)cc2n1`, the activation is 10.6% (active).
With `Cc1cc(C)cc(NS(=O)(=O)Cc2ccccc2)c1` the figure was 0.25% (inactive); with `CCOCC(=O)Nc1cc(OC)c(Cl)cc1OC`, -0.35% (inactive); with `CCOc1ccc2c(c1)cc(CN(C(=O)CC)C1CCCCC1)c1nnnn12`, 0.48% (inactive).
With `CC1(C(=O)NS(=O)(=O)Cc2cccc(Cl)c2)CCN1C(=O)Cc1ccccc1` (stereo not drawn) the figure was -0.92% (inactive); with `COc1ccc(CNC(=O)c2nnn(CC(=O)Nc3cc(C)cc(C)c3)c2N)cc1`, 0.3% (inactive); with `COc1ccc2sc(-c3ccc(S(C)(=O)=O)cc3)c(-c3ccc(C(N)=O)cc3)c2c1`, 0.87% (inactive).
With `CCCCc1ccc(S(=O)(=O)NC(=O)C2(C)CCN2C(=O)c2c(C)noc2C)cc1` (stereo not drawn) the figure was -2.14% (inactive); with `O=C1N/C(=C/c2cccn2-c2ccccc2)C(=O)N1c1cccc(Cl)c1`, 30.7% (active); with `COc1ccc2oc(=O)cc(-c3cc4ccccc4o3)c2c1`, 8.24% (active).
In the case of `CCOC(=O)C1=C(CN2CCc3ccccc32)NC(=O)NC1c1ccc(Cl)cc1` (stereo not drawn), the activation was 6.41% (inactive).
Consider `COc1cccc(C(NC(C)=O)c2nc(-c3ccccc3OC)cs2)c1` (stereo not drawn), for which the activation is -0.26% (inactive).
`O=C(NCCCN1CCOCC1)c1cc(-c2cccc(O)c2)on1`: the activation was -2.51% (inactive).
With `CCOC(=O)c1cc(=O)c2ccc(OCc3ccccc3)cc2o1` the figure was -0.49% (inactive); with `CCCCCCCCCCOC(=O)Cn1c(COc2ccc(C)cc2)[n+](C)c2ccccc21`, 16.7% (active).
With `Cc1cc(NC(=O)CSCC(=O)NC(C)c2ccccc2)no1` (stereo not drawn) the figure was 3.59% (inactive).
On to `COC(=O)c1nc2n(n1)C(c1ccc([N+](=O)[O-])cc1)C(C(=O)Nc1ccc(Cl)cc1)=C(C)N2` (stereo not drawn), for which the activation was 9.62% (active).
Turning to `O=C(NC(=S)Nc1cccc2c(O)cccc12)c1cccc(Br)c1`, the activation is 30.6% (active).
With `Cc1cccc(NC(=O)CN2CCN(CC(=O)NCC3(N4CCCCC4)CCCCC3)CC2)c1C`, the activation was -0.84% (inactive).
For `CCc1cccc(NC(=S)N(CCN(C)C)C2CCN(C(C)C)CC2)c1`, the activation is -0.19% (inactive).
With `OC[C@@H]1CN(Cc2ccc(Cl)cc2)C[C@H](n2cnc3c(NCc4ccncc4)ncnc32)O1` the figure was 0.2% (inactive).
With `CSc1ncccc1C(=O)Nc1ccc2c(c1)OCO2`, the activation is -2.93% (inactive).
Regarding `CC1(C(=O)Nc2cccnc2)Cc2c(-c3ccccc3)ccnc2O1` (stereo not drawn), the activation is -1.27% (inactive).
With `COc1ccc(-n2nnnc2-c2nc3ccccc3s2)cc1` the figure was 9.47% (active); with `CCNC(=O)C1CCCN(C(=O)c2ccc(OC)cc2OC)CC1` (stereo not drawn), 0.47% (inactive); with `CC(C)c1ccc(CC(=O)N2CCC2(C)C(=O)NS(=O)(=O)c2ccc(C(C)(C)C)cc2)cc1` (stereo not drawn), 0.36% (inactive).
With `CC(=O)Nc1cc(-c2ccccc2N(C)C)cn2c(-c3ccc(F)c(Cl)c3)cnc12` the figure was 25.4% (active); with `COc1ccc(CNC(=O)c2ccc(-c3cccnc3)c3ccoc23)cc1OC`, 1.26% (inactive).
As for `O=C(NCCCN1CCCCC1)c1ccc2c(c1)NC(=O)C(N1CCOCC1)S2` (stereo not drawn), the activation was -0.87% (inactive).
With `Cc1ccc(Nc2nnc(SCc3ccccc3)s2)cc1` the figure was 16.6% (active); with `Cc1csc(NC(=O)c2ccc(-c3ccc(Cl)cc3Cl)o2)n1`, 12.6% (active).
`O=C(COc1ccc(S(=O)(=O)N2CCCC2)cc1[N+](=O)[O-])N1CCCCC1`: the activation is -1.25% (inactive).
With `Cc1cccnc1C(NC(=O)C1CCN(Cc2ccc(Cl)c(Cl)c2)CC1)c1ccc(Cl)cc1` (stereo not drawn) the figure was -0.01% (inactive); with `CC(=O)Oc1ccc(NC(=O)CCC2CCCCC2)c(C(=O)O)c1`, 0.62% (inactive); with `O=C(Nc1cccc2ncccc12)c1ccc(-c2ccc(Cl)cc2Cl)o1`, 20.2% (active).
With `CCOc1ccc(Cl)cc1-c1cc(C(=O)NCc2cccs2)[nH]n1` the figure was 1.31% (inactive); with `CSCCC(Nc1ccc(S(=O)(=O)N2CCOCC2)cc1[N+](=O)[O-])C(=O)OCC(=O)N(C(C)C)C(C)C` (stereo not drawn), -3.39% (inactive); with `Cc1ccccc1C(=O)N1CCN(c2ccc(NC(=O)c3cccs3)cc2)CC1`, -4.77% (inactive).
Consider `c1ccc(Cn2nnc3c(NCC4CC4)ncnc32)cc1`, for which the activation is 2.35% (inactive).
As for `CC(C)CNC(=O)C1(C)CCCN1C(=O)CSc1ccccc1` (stereo not drawn), the activation was -1.48% (inactive).
In the case of `CC1(C(=O)NS(=O)(=O)c2ccccc2)CCN1C(=O)Cc1ccc(-c2ccccc2)cc1` (stereo not drawn), the activation is -1.08% (inactive).
`COc1ccc(-c2[nH]ncc2/C=N/NC(=O)c2cc(Br)ccc2O)c(OC)c1`: the activation is 0.86% (inactive).
With `Cc1nc2nc(SCC(=O)Nc3cccc(F)c3)[nH]c2cc1Br` the figure was 4.22% (inactive).
`O=C(N[C@@H](Cc1ccccc1)C(=O)OCc1ccccc1)c1nc[nH]c1C(=O)NC1CCNCC1`: the activation was -0.82% (inactive).
As for `CCCOc1ccc(F)cc1-c1cc(C(=O)Nc2ccc(F)c(Cl)c2)[nH]n1`, the activation is 2.17% (inactive).
Turning to `N#CCC(=O)N/N=C/c1cn(Cc2ccc3ccccc3c2)c2ccccc12`, the activation is 11.1% (active).
With `N#Cc1nc(-c2cccc3ccccc23)oc1N` the figure was -1.15% (inactive); with `NC(Cc1ccc(F)cc1)c1csc(Nc2nncc3ccccc23)n1` (stereo not drawn), 6.94% (inactive); with `Cc1oc2cc(Br)c(O)c(Br)c2c1C(=O)c1ccccc1`, -0.65% (inactive).
As to `COCCCNC(=O)c1ccc(-c2c(C)noc2C)c2ccoc12`, the activation was -0.44% (inactive).
As to `Cc1ccc(S(=O)(=O)N(C)CC(=O)OCC(=O)Nc2ccccc2)cc1`, the activation is -2.23% (inactive).
Take `COC(=O)c1sccc1NC(=O)c1ccc(Cl)cc1`: the activation was 3.1% (inactive).
With `CC(=O)c1cccc(-c2cnc3c(NC=O)cc(-c4ccc(N5CCN(C)CC5)cc4)cn23)c1` the figure was -0.45% (inactive); with `COc1cccc(/C=C2\SC(=S)N(CCCC(=O)N3CCOCC3)C2=O)c1`, -0.8% (inactive).
For `COc1ccc(CN(Cc2ccc(OC)cc2)C(=O)c2cccs2)cc1`, the activation was -3.4% (inactive).
For the compound `OC(c1ccc(F)cc1)c1ncc(-c2cccc(C(F)(F)F)c2)[nH]1` (stereo not drawn), the activation is 1.88% (inactive).
With `CC(=O)Nc1ccc(NC(=S)NC(=O)c2ccc([N+](=O)[O-])c(C)c2)cc1` the figure was 0.22% (inactive).
With `Cc1ccc(Sc2ccc(NC(=O)c3ccc(F)cc3)cc2C#N)cc1` the figure was 17% (active); with `COc1cccc(-c2cc(NC(C)=O)c3ncc(-c4cccc(C(C)=O)c4)n3c2)c1`, 3% (inactive); with `COc1ccccc1N1CCN(C(=O)C(=O)N/N=C/c2ccccc2F)CC1`, -3.16% (inactive).
With `C[C@H]([C@@H](O)[C@@H](O)[C@@H](C)C(C)(C)C)[C@H]1CC[C@H]2C3CC[C@H]4C[C@H](OS(=O)(=O)O)[C@@H](OS(=O)(=O)O)C[C@]4(C)[C@H]3CC[C@]12C` (stereo partly drawn) the figure was 0.15% (inactive).
In the case of `C=CCn1c(SCCOc2ccc(OC)cc2)nnc1C(NC(=O)c1ccc(OC)cc1)C(C)C` (stereo not drawn), the activation was 2.5% (inactive).
With `CCc1cc2c(N3CCN(c4nnc(CC)s4)CC3)ncnc2s1` the figure was 1% (inactive).
With `Cc1ccc(COc2ccc(C(=O)NN)cc2)cc1` the figure was 6.84% (inactive); with `O=C(COC(=O)c1ccccc1NC(=O)c1ccco1)Nc1ccc2c(c1)OC(F)(F)O2`, 10.1% (active).
With `O=C(NC(=S)Nc1ccc(S(=O)(=O)Nc2ncccn2)cc1)c1cccc(Br)c1` the figure was -2.77% (inactive); with `CN(C)C(=O)c1cccc(-c2cnc3c(NC=O)cc(-c4ccc(C(=O)N5CCOCC5)cc4)cn23)c1`, 3.87% (inactive); with `O=C(Nc1ccc(Cl)c(C(F)(F)F)c1)C1Cc2c(-c3ccccc3Oc3ccccc3)ccnc2O1` (stereo not drawn), -1.84% (inactive).
Regarding `O=C(CCCN1C(=O)/C(=C/c2cccs2)SC1=S)Nc1ccc(O)cc1`, the activation was 20.4% (active).
Regarding `OC[C@@H]1CN(Cc2ccncc2)C[C@H](n2cnc3c(N4CCN(c5ccccc5)CC4)ncnc32)O1`, the activation is 0.16% (inactive).
With `CCCNC(=O)C1(C)CCN(Cc2csc(-c3ccc(Cl)cc3)n2)C1` (stereo not drawn) the figure was -0.8% (inactive).
With `COc1ccc(CN2CCC(C)(Oc3cccc(F)c3)C2)c2ccccc12` (stereo not drawn) the figure was 0.37% (inactive).
With `CC(=O)Nc1cccc(-c2ccnc3c2CC(C)(C(=O)NCc2ccco2)O3)c1` (stereo not drawn) the figure was 0.36% (inactive).
With `CN1C[C@@H](CO)O[C@@H](n2cnc3c(N4CCN(CCO)CC4)ncnc32)C1`, the activation is -0.08% (inactive).
Consider `COC(=O)c1c(C)[nH]c(C(=O)/C=C/c2ccc(Cl)cc2)c1C`, for which the activation is 30.6% (active).
For the compound `CC1(C(=O)Nc2ccccc2Br)CCN1C(=O)CC1CC1` (stereo not drawn), the activation was 1% (inactive).
With `O=C(COC(=O)c1ccc[nH]c1=O)Nc1ccc2c(c1)OC(F)(F)O2` the figure was -2.05% (inactive); with `COc1cc(NC(=O)c2cccs2)ccc1NC(=O)c1ccccc1Cl`, 0.56% (inactive).
On to `CCOc1ccc(NC(=O)COc2ccc(C(=O)NC3CCCc4ccccc43)cc2OC)cc1` (stereo not drawn), for which the activation was 9.26% (active).
As to `CCCN=C1N(C)C[C@@H]2[C@@H]3C(=O)N(Cc4ccccc4)C(=O)[C@@H]3[C@](C)(C(=O)OC)N12`, the activation is -1.43% (inactive).
On to `COc1ccc(C(NC(=O)C2CCN(CCCc3ccccc3)CC2)c2cccs2)cc1` (stereo not drawn), for which the activation was 0.65% (inactive).
With `Cc1ccc(C(=O)Cn2cc([N+](=O)[O-])nc2C)cc1` the figure was -1.74% (inactive); with `COc1ccc(OC)c(NC(=O)c2cc(-c3cc(F)ccc3OCC3CCCO3)n[nH]2)c1` (stereo not drawn), 2.25% (inactive).
With `CCc1nc2c(OCCC3CCCCC3)cccn2c1N(C)C(=O)c1ccco1` the figure was 1.25% (inactive).
In the case of `CCCCNc1c(-c2ccc(OC)c(Sc3ccc(OC)cc3)c2)nc2ccc(Cl)cn12`, the activation was -1.91% (inactive).
In the case of `COc1ccc(NC(=O)C2=C(C)NC(=O)NC2c2ccccc2[N+](=O)[O-])cc1` (stereo not drawn), the activation is -2.18% (inactive).
With `CC1(C(=O)NS(=O)(=O)c2ccccc2)CCN1C(=O)c1ccccc1` (stereo not drawn) the figure was -1.65% (inactive); with `CC(=O)Nc1ccc(-c2csc(NC(=O)Nc3ccccc3)n2)cc1`, 11% (active); with `CC1(C(=O)NS(=O)(=O)c2ccc3ccccc3c2)CCN1C(=O)C1(c2ccc(Cl)cc2)CCC1` (stereo not drawn), -0.24% (inactive).
With `N#Cc1ccccc1CN1C(=O)S/C(=C/c2cccn2-c2cccc(C(=O)O)c2)C1=O` the figure was 1.23% (inactive); with `Cc1ccc(-n2nc3cc(Cl)c(NC(=O)c4ccco4)cc3n2)cc1`, 9.62% (active); with `OC[C@@H]1CN(C2CCCC2)C[C@H](n2cnc3c(NC4CCC4)ncnc32)O1`, -0.37% (inactive).
Regarding `CCN1CCC(O)(/C=C/c2ccc(C)cc2)C(C(=O)/C=C/c2ccc(C)cc2)C1` (stereo not drawn), the activation was -1.73% (inactive).
